Measured values taken from ChEMBL document CHEMBL3433997, “St. Jude Leishmania screening dataset” (2016).

Columns and labels:
Type in all cases: functional
[1] = biological target: Solute carrier family 2, facilitated glucose transporter member 1 (Homo sapiens) (UniProt P11166); assay: ST_JUDE_LEISH: Cytotoxicity at 2uM final concentration against transgenic Leishmania Mexicana promastigotes LmGLUT1 that are glucose transport deficient and complemented with the human glucose transporter GLUT1. Activity is measured by DNA content using SYBR green in vitro
Chain of Solute carrier family 2, facilitated glucose transporter member 1 (Homo sapiens) (P11166 whole entry): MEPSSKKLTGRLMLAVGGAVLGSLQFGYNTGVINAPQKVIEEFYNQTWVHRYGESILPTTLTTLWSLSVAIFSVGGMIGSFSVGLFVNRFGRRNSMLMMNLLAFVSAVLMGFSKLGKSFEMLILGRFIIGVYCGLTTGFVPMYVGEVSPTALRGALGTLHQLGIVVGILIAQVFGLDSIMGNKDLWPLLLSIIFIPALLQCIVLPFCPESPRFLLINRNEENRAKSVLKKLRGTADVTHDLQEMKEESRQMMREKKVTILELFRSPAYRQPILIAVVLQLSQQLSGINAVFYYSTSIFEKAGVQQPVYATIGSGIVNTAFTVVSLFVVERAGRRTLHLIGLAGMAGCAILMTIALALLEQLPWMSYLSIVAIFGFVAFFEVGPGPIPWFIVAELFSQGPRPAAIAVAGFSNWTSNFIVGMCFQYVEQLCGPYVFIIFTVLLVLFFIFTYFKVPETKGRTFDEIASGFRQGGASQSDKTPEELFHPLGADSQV

[2] = biological target: Hexose transporter 1 (Plasmodium falciparum) (UniProt O97467); assay: ST_JUDE_LEISH: Cytotoxicity at 2uM final concentration against transgenic Leishmania Mexicana promastigotes LmPfHT that are glucose transport deficient and complemented with the Plasmodium falciparum hexose transporter. Activity is measured by DNA content using SYBR green in vitro
[3] = biological target: Glucose transporter (Leishmania mexicana) (UniProt O61059); assay: ST_JUDE_LEISH: Cytotoxicity at 2uM final concentration against transgenic Leishmania Mexicana promastigotes LmGT2 that are glucose transport deficient and complemented with the L. Mexicana glucose transporter 2. Activity is measured by DNA content using SYBR green in vitro

Row | Compound | inhibition [1] | inhibition [2] | inhibition [3]
1 | CCc1cn(C)c2c(N3CCCC3=O)cc(C(=O)N[C@@H](Cc3ccccc3)[C@H](O)CNC(C)(C)c3cccc(OC)c3)cc12 | 4.6% | 2.52% | 7.65%
2 | COc1ccc(N2CCN(CCCCNC(=O)c3ccc(NC(=O)c4ccc(Cl)cc4)cc3)CC2)c(C)c1 | 10.4% | 8.02% | 9.07%
3 | Cc1ccc(C(=O)N2CCN(Cc3nccs3)CC2)cc1 | 1.23% | -0.14% | -0.27%
4 | COc1ccc2nccc([C@@H](O)CN3CCC(NCc4cnc5snnc5c4)C(F)C3)c2c1 (some centres not stated) | 0.43% | 1.51% | 2.93%
5 | COc1ccc(S(=O)(=O)N2CCCC(C)C2)cc1N1CCN(C(=O)c2ccc([N+](=O)[O-])o2)CC1 (configuration not stated) | 1.83% | 0.28% | 0.09%
6 | COc1ccc(OC)c(-c2ccc(=O)n(CC(=O)Nc3cccc4ccccc34)n2)c1 | 12.4% | 11.6% | 6.44%
7 | Oc1ccc(CCNc2nc(NCc3cccc(-c4cc(C(F)(F)F)ccc4Cl)c3)nc(N3CCNCC3)n2)cc1 | 2.86% | 1.88% | 2.82%
8 | N#Cc1ccc2c(c1)CCN(CCC1CCC(NC(=O)/C=C/c3c[nH]c4c(Br)cccc34)CC1)CC2 (configuration not stated) | 16.5% | 15.6% | 6.85%
9 | COc1ccc(C(=O)NCCCCN2CCC(c3ccc4c(c3OC)CCCC4)CC2)cc1-c1ccc(C(F)(F)F)cc1 | -1.89% | 0.84% | -1.69%
10 | O=C(c1ccco1)N1CCN(c2ccc([N+](=O)[O-])c(NC3CC3)c2)CC1 | 0.6% | 0.13% | -1.35%
11 | CC1(C)N=C(N)N=C(N)N1c1cccc(Cl)c1 | 0.67% | -0.19% | 2.95%
12 | Fc1cccc(CNc2ncc(-c3ccsc3)c(-c3nccs3)n2)c1 | 1.64% | 1.96% | 2%
13 | CCCCN1CCCC[C@H]1[C@@H](O)c1ccnc2ccc(OCC)cc12 | 2.63% | 3.12% | 3.68%
14 | Cc1cc(F)ccc1Nc1nc(N(C)c2ccccc2)c2cccc(OCCO)c2n1 | 13.7% | 11.2% | 4.48%
15 | COc1ccc2nccc([C@@H](O)CN3CCC(NC(=O)Cn4nc(-c5ccc(C(F)(F)F)cc5)ccc4=O)CC3)c2c1 | 4.01% | 3.03% | 1.3%
16 | CCc1nc(N)nc(N)c1-c1ccc(F)c(F)c1 | 3% | 5.22% | 3.74%
17 | Cc1cc(N(C)C)nc(Nc2ccc(NC(=O)c3ccccc3Cl)cc2)n1 | -1.66% | 5.72% | -4.81%
18 | COC(=O)CNC(c1ccccc1)c1cc(Br)ccc1NC(=O)c1ccccc1Br (configuration not stated) | 7.18% | 16.3% | 5.19%
19 | COc1cc(-c2cnc(N)c(-c3nc4ccccc4[nH]3)c2)cc(OC)c1OC | 5.26% | 9.19% | 1.47%
20 | CNC(=O)c1c(NC(=O)c2cccs2)sc2c1CCCC2 | 1.2% | 1.4% | 1.44%
21 | COC(=O)c1noc(C)c1I | 0.86% | 0.08% | 0.59%
22 | Oc1cc2c(cc1CN1CCN(Cc3ccc(Cl)s3)CC1)CCC2 | 2.02% | 4.66% | 1.82%
23 | CS(=O)(=O)c1cccc(-c2cnc3[nH]cc(-c4ccc(C(=O)O)cc4)c3c2)c1 | 1.01% | -0.81% | 1.75%
24 | COc1ccc(CCn2c(=N)c(C(=O)NCc3cccnc3)cc3c(=O)n4ccccc4nc32)cc1 | 11.7% | 10.9% | 7.6%
25 | CNC(=O)Cc1ccc(C(=O)Nc2cccc(-c3csc(-c4nc5ccccc5[nH]4)c3)c2)cc1 | -2.64% | -0.06% | 1.68%

Row | Compound | inhibition [1] | inhibition [2] | inhibition [3]
26 | FC(F)(F)c1ccc2[nH]c(-c3cccc(-c4cccc(CNCc5cnn(-c6ccccc6)n5)c4)c3)nc2c1 | 5.47% | 5.16% | 3.27%
27 | Cc1ccc2cc(C3NC(=O)c4ccccc4N3)c(Cl)nc2c1 (configuration not stated) | 18.9% | 16.3% | 14.9%
28 | COc1ccc(NC(=O)[C@H](CC(C)C)Nc2cc(C)nc(NCCc3ccc(F)cc3)n2)cc1 | 5.65% | 4.09% | 3.65%
29 | CCCCCCCN1CCC(CCNc2ccnc3ccc(OC)cc23)CC1 | 0.51% | 2.47% | 0.79%
30 | O=c1nc(NCCCNCc2cc3c(Cl)cc(Cl)cc3[nH]2)[nH]c2ccsc12 | 81.4% | 96.7% | 83.9%
31 | O=S(=O)(NCCN1CCCC1)c1cccc(-c2cccc(CNCCc3cccs3)c2)c1 | 11.7% | 12% | 8.7%
32 | Cc1[nH]c(C)c(-c2csc3ccccc23)c(=O)c1Cl | 5.32% | 5.33% | 3.61%
33 | CC(=O)Nc1ccc(CN(Cc2ccc(C)cc2)Cc2cccc(Oc3ccccc3)c2)cc1 | 2.75% | 3.12% | 2.62%
34 | Cn1cnc2c(Nc3ccncc3)nc(-c3ccc4ccccc4c3)nc21 | -0.3% | 0.97% | -0.56%
35 | COc1ccc(-c2cccc(NC(=O)c3ccc(Cl)cc3)c2)cc1CN1CCCC1 | 11.3% | 9.27% | 5.55%
36 | C[C@@H](CC1CCCCC1)OC(=O)N(C)[C@@H]1CCN(C#N)C1 | 14.6% | 10.3% | 10.5%
37 | O=C(Cc1c[nH]cn1)Nc1cccc(-c2cccc(-c3nc4ccccc4[nH]3)c2)c1 | 9.66% | 12.8% | 7.58%
38 | O=C1COC2(CN1C1CCN(Cc3ccc(O)c(Cl)c3)C1)c1ccccc1-c1ccccc12 (configuration not stated) | 9.11% | 7.57% | 5.67%
39 | O=C(Nc1ccccc1-c1ccccc1)C1CCCN1C(=O)Nc1ccc(Cl)cc1 (configuration not stated) | -0.38% | -0.89% | -2.33%
40 | Nc1nccc2ccc(-c3ccsc3)cc12 | 5.2% | 3.92% | 4.09%
41 | CN(C)c1ccc(-c2ccc(C(=O)NC3CCN(Cc4ccc(C(C)(C)C)cc4)CC3)s2)cc1 | 2.66% | 1.51% | -2.12%
42 | CCN(CC)CCN(Cc1ccc(-c2ccc(C(F)(F)F)cc2)cc1)C(=O)Cn1nc(-c2ccc(C(F)(F)F)cc2)ccc1=O | 1.46% | 2.04% | 2.83%
43 | CCCNCc1ccc(-c2ccc(CN(CC3CCCO3)C(=O)COc3ccccc3Cl)cc2)nc1 (configuration not stated) | 4.33% | 4.73% | 2.71%
44 | CN1CCC(NCc2ccc(-c3ccc(S(=O)(=O)NCc4ccccc4)c(F)c3)cc2)CC1 | 12.7% | 13.2% | 7.68%
45 | Cc1[nH]c(C)c(-c2ccc(Oc3ccc(F)cc3)cc2)c(=O)c1Br | 4.89% | 4.31% | 2.46%
46 | COc1ccc2ncc(Cl)c(CCN3CCC(NCc4ccc5c(n4)NC(=O)CO5)CC3)c2c1 | 7.95% | 5.92% | 6.59%
47 | Nc1nccc2ccc(-c3cccc(O)c3)cc12 | 7.38% | 6.21% | 4.01%
48 | N#CC(c1ccc(F)cc1)c1ccc2c(C(F)(F)F)cc(C(F)(F)F)nc2n1 (configuration not stated) | 3.66% | 4.6% | 1.81%
49 | Cc1cc(Nc2ncc(C#N)c(Nc3ccccc3C(N)=O)n2)ccc1N1CCN(C)CC1 | 79.2% | 78.8% | 65.4%
50 | O=S(=O)(NCCN1CCCC1)c1ccc(-c2ccc(CNC3Cc4ccccc4C3)cc2)cc1 | 2.13% | 0.85% | -2.78%

Row | Compound | inhibition [1] | inhibition [2] | inhibition [3]
51 | CC(C)c1ccc(NC(=O)c2ccc(CN3CCCN(CC4CCCCC4)CC3)cc2)cc1 | 3.95% | 2.01% | 5.69%
52 | Nc1nc(N)c2c(ccc3nn(Cc4cccnc4)cc32)n1 | 5.81% | 5.44% | 4.81%
53 | O=C(/C=C/c1ccc(C(F)(F)F)cc1)N1CCc2cc3nccc(N4CCN5CCC[C@H]5C4)c3cc21 | 1.68% | 2.34% | 0.92%
54 | CN(C)CCNCc1nc(-c2ccc3c(Nc4ccc(Oc5ccccc5)cc4)ccnc3c2)cs1 | -2.05% | 1.8% | 5.9%
55 | Cc1ccc(F)cc1S(=O)(=O)Nc1ccc(CCN2CCC(N3CCCCC3)CC2)cc1 | 0.5% | -0.31% | 1.36%
56 | Cn1c(N=C2NC3(c4ccccn4)NC(=Nc4nc5ccccc5n4C)NC3(c3ccccn3)N2)nc2ccccc21 (configuration not stated) | 1.54% | 2.5% | 0.64%
57 | CCNc1cc(C(=O)N[C@@H](Cc2ccccc2)[C@H](O)CNC23CC4CC(CC(C4)C2)C3)cc(N2CCCCS2(=O)=O)c1 | 3.41% | 3.36% | -0.1%
58 | CN(C)Cc1ccc(-c2ccc3ccnc(N)c3c2)cc1 | 3.2% | 4.43% | 1.95%
59 | O=C(CN1CCN(C(C(=O)Nc2cc(C(F)(F)F)ccc2Cl)c2ccccc2)CC1)NC1CC1 (configuration not stated) | 0.74% | 2.72% | 3.2%
60 | COc1ccc(CC(=O)NC(CCCN2CCC(c3ccccc3)CC2)c2ccc(Cl)c(Cl)c2)cc1OC (configuration not stated) | 1.29% | 2.2% | 0.22%
61 | O=c1cc(-c2ccc3ccccc3c2)[nH]c2ccccc12 | 2.83% | 2.68% | 2.23%
62 | Cc1cc(N(C)C)nc(Nc2ccc(NC(=O)CCc3ccccc3)cc2)n1 | 3.05% | 6.42% | 2.1%
63 | CCCCCCNC(=N)c1ccc(OCCCCCOc2ccc(C(=N)NCCCCCC)cc2)cc1 | 58.5% | 59.4% | 37.2%
64 | CCOc1ccc2nc3cc(N)ccc3c(N)c2c1 | 1.58% | 3.26% | 1.19%
65 | COc1ccc(Cl)cc1NC(=O)Nc1ccnc2ccccc12 | 14.6% | 13.4% | 6.32%
66 | CN(C)CCNCc1nc(-c2ccc3c(Nc4ccc(Cl)cc4F)ccnc3c2)cs1 | 9.87% | 8.58% | 10.1%
67 | C=CCc1cc(OC)ccc1OCCCOc1c(C)nc(N)nc1N | 78.2% | 77.6% | 65.3%
68 | Cc1ccc(Nc2nccc(NCC(O)c3ccc(C(F)(F)F)cc3)n2)cc1 (configuration not stated) | 10% | 6.26% | 3.67%
69 | COc1ccc(CN(C)Cc2cc(C(C)C)c(C)cc2O)cc1F | 2.07% | 1.85% | -2.13%
70 | COc1ccc(C=NN=c2cc(C)[nH]c3ccccc23)c(OC)c1 | 54.4% | 66% | 55.3%
71 | Cc1cc(NC(=O)CCCN2CCN(c3cccc(Cl)c3Cl)CC2)ccc1N1CCN(C(C)C)CC1 | 9.52% | 5.3% | 4.97%
72 | CN(C)c1cc(NN=Cc2cc(Cl)ccc2O)nc(N(C)C)n1 | 4.76% | 4.94% | 2.54%
73 | CC(=O)Oc1cc(C)ccc1C1CCN(CCCCNC(=O)c2ccc(NC(=O)c3ccc(Cl)cc3)cc2)CC1 | 1.6% | 1.07% | 1.52%
74 | Cc1cccc(NC(=S)NC2CCN(CCCCCNC(=O)/C=C/c3ccc(Cl)c(Cl)c3)CC2)c1 | 0.27% | 1.13% | 0.99%
